Source: publication PMC10668032, “Altered binding affinity of SIX1-Q177R correlates with enhanced WNT5A and WNT pathway effector expression in Wilms tumor”
In all, about 33,000 sequences were measured (“e-score”: median about -0.05, highest 2% from about 0.38 on). What follows is part of a selection rich in the highest values, with near analogues and random picks from the rest.

Each sequence was assayed against T1, SIX1-Q177R homeodomain (human, UniProt Q15475 108-198, Q177R) (assay: universal protein binding microarray; Universal all-10-mer PBM (8x60K, AMADID 030236), 300 nM GST-tagged protein, Alexa Fluor 488 anti-GST; buffer, salt, pH and temperature not stated (as in Berger); high values mean tight binding). Settings: protein: ivt; tags: N-terminal GST; dsDNA, one strand shown.
T1 sequence: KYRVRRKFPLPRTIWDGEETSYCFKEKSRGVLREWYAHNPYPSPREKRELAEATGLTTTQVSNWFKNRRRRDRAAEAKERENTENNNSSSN
Summary of the method: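 After in vitro transcription/translation, GST-tagged homeodomains were quantified against a recombinant GST standard curve by anti-GST western blot. They were then placed in duplicate at 300 nM final concentration on universal 'all 10-mer' protein binding microarrays of 8×60K format.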

GTACACAA and CTACACAC are within error of each other in binding signal: 0.308 ± 0.0492 E-score for the first, 0.297 ± 0.0318 E-score for the second.

Compared with GTACTCGA, CTACACGA is higher in binding signal: 0.19 ± 0.0242 E-score for the first, 0.388 ± 0.00636 E-score for the second.

Compared with GTACACGA, CTACACGC is lower in binding signal: 0.4189 ± 0.00327 E-score for the first, 0.4033 ± 0.000742 E-score for the second.

Going from CAACACGC to CCAGGATC, the binding signal falls from 0.363 ± 0.0087 E-score to 0.193 ± 0.0154 E-score.

CCACTTCC and TGTACGAA are within error of each other in binding signal: 0.16 ± 0.0569 E-score for the first, 0.157 ± 0.0609 E-score for the second.

Compared with AATGGACA, ACCCTCCC is higher in binding signal: 0.174 ± 0.00513 E-score for the first, 0.211 ± 0.0163 E-score for the second.

Compared with CACCTCTA, ACGTACAC is higher in binding signal: 0.295 ± 0.0114 E-score for the first, 0.436 ± 0.00504 E-score for the second.

First: CCGTACCC
Second: ACGTACCC
The binding signal of the first is lower: 0.1577 ± 0.00155 E-score for the first, 0.202 ± 0.00673 E-score for the second.

Going from GCGTACGC to GCGTACAC, the binding signal rises from 0.235 ± 0.0141 E-score to 0.4123 ± 0.00366 E-score.

Compared with ACGTAATC, CCGTACAC is higher in binding signal: 0.186 ± 0.0139 E-score for the first, 0.418 ± 0.00993 E-score for the second.

CCGCACAC and GCGTACCC are within error of each other in binding signal: 0.303 ± 0.0285 E-score for the first, 0.237 ± 0.0376 E-score for the second.

First: CACCACGA
Second: CAAGGGTA
The binding signal of the first is higher: 0.28 ± 0.0196 E-score for the first, 0.19 ± 0.0194 E-score for the second.

First: AACCCCGG
Second: AACGGACA
The binding signal of the first is lower: 0.2652 ± 0.00233 E-score for the first, 0.278 ± 0.00733 E-score for the second.

TGTCCACA and TAGGTACA are within error of each other in binding signal: 0.205 ± 0.0326 E-score for the first, 0.179 ± 0.00841 E-score for the second.

CTAGCAAA and TCCCGACA are within error of each other in binding signal: 0.173 ± 0.0314 E-score for the first, 0.155 ± 0.0127 E-score for the second.

CACCGTCC and ACACACAT are within error of each other in binding signal: 0.276 ± 0.00535 E-score for the first, 0.201 ± 0.0773 E-score for the second.

First: ACGCACCG
Second: ACACACCT
The binding signal of the first is lower: 0.177 ± 0.0273 E-score for the first, 0.386 ± 0.00817 E-score for the second.

Going from ACACACAG to ACACACCG, the binding signal rises from 0.269 ± 0.0266 E-score to 0.428 ± 0.0122 E-score.

ACACACGT and AAAAGGTG are within error of each other in binding signal: 0.27 ± 0.0195 E-score for the first, 0.195 ± 0.0717 E-score for the second.

Going from ACTGGGTG to ACGCAGTG, the binding signal falls from 0.319 ± 0.0299 E-score to 0.212 ± 0.0202 E-score.

TGTATCAA and GTCACGAC are within error of each other in binding signal: 0.158 ± 0.0316 E-score for the first, 0.164 ± 0.0297 E-score for the second.

CCCGGGAG and ACTGTGCA are within error of each other in binding signal: 0.189 ± 0.00274 E-score for the first, 0.195 ± 0.0266 E-score for the second.

First: GGGACACC
Second: CGGACACG
The binding signal of the first is higher: 0.478 ± 0.0106 E-score for the first, 0.373 ± 0.0179 E-score for the second.

Compared with GGGACACA, CGGACACC is higher in binding signal: 0.232 ± 0.0537 E-score for the first, 0.48 ± 0.00522 E-score for the second.

Compared with AGGACACG, AGGACACC is higher in binding signal: 0.349 ± 0.0239 E-score for the first, 0.4835 ± 0.000969 E-score for the second.

GGGACCCC and AGGACACA are within error of each other in binding signal: 0.211 ± 0.0329 E-score for the first, 0.224 ± 0.0724 E-score for the second.

Compared with CGGACACA, AGGACACT is higher in binding signal: 0.226 ± 0.0432 E-score for the first, 0.3795 ± 0.00235 E-score for the second.

TGGACACA and AGGTAGTG are within error of each other in binding signal: 0.252 ± 0.0644 E-score for the first, 0.2489 ± 0.00187 E-score for the second.

AGGATACA and ACCATCAG are within error of each other in binding signal: 0.159 ± 0.0108 E-score for the first, 0.181 ± 0.0146 E-score for the second.

First: CCAGCACC
Second: GACCCCTA
The binding signal of the first is lower: 0.153 ± 0.0163 E-score for the first, 0.203 ± 0.0141 E-score for the second.

Compared with CTGACTCC, ACGCCCAA is lower in binding signal: 0.2326 ± 0.00123 E-score for the first, 0.176 ± 0.019 E-score for the second.

First: ACTTCTTA
Second: ATTCACAC
The binding signal of the first is lower: 0.183 ± 0.0236 E-score for the first, 0.348 ± 0.0127 E-score for the second.

First: CTTTGCAC
Second: ATTTACAC
The binding signal of the first is lower: 0.16 ± 0.0373 E-score for the first, 0.451 ± 0.0245 E-score for the second.

CTTTACCC and CTATTTAC are within error of each other in binding signal: 0.171 ± 0.0198 E-score for the first, 0.1742 ± 0.000191 E-score for the second.

Compared with CTTTACAC, CCCCTAAG is lower in binding signal: 0.431 ± 0.0203 E-score for the first, 0.172 ± 0.0119 E-score for the second.

Compared with ACCTGGGA, CCAACAAC is higher in binding signal: 0.186 ± 0.00272 E-score for the first, 0.211 ± 0.0163 E-score for the second.

CAGCACCA and CACGTGGG are within error of each other in binding signal: 0.182 ± 0.0218 E-score for the first, 0.16 ± 0.0172 E-score for the second.

Compared with CGTGTCGC, AGTGTCGC is lower in binding signal: 0.44 ± 0.0199 E-score for the first, 0.4145 ± 0.00339 E-score for the second.

First: AGTGTTGG
Second: AGTGTGGA
The binding signal of the first is higher: 0.3564 ± 0.000735 E-score for the first, 0.162 ± 0.0186 E-score for the second.

First: AGTGTCTC
Second: CGGGTCGC
The binding signal of the first is higher: 0.329 ± 0.00361 E-score for the first, 0.189 ± 0.0605 E-score for the second.

AGTGTCGA and AGTGTCGG are within error of each other in binding signal: 0.408 ± 0.0268 E-score for the first, 0.4212 ± 0.00372 E-score for the second.

CGTGTGGC and AGGGTCGG are within error of each other in binding signal: 0.181 ± 0.00793 E-score for the first, 0.172 ± 0.00622 E-score for the second.

AAGCGGTG and CATCCACA are within error of each other in binding signal: 0.214 ± 0.0624 E-score for the first, 0.177 ± 0.00969 E-score for the second.
